C diff HTS – C. difficile growth inhibitors, primary screen, HTS; Clostridium difficile clinical isolate growth, OD600, 24 h; active compounds read low; growth activity, negative = inhibition, % at 16 µg/mL (by protocol); actives 0.25% (n = 86,000); AID 1259249, 2017;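 active means mean growth activity at or below -80% and every replicate also at or below -80%; inconclusive means mean at or below -80% but some replicate above -80%; inactive means mean growth activity above -80%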
T cruzi growth-1 – T. cruzi intracellular proliferation inhibitors, primary screen, cell-based, beta-gal Tulahuen parasites, NIH3T3 host, luminescence; T. cruzi beta-gal in NIH3T3, GalScreen luminescence, 90 h; inhibition, % at 8.34 µM; actives 5.9% (n = 77,000); AID 624255, 2012;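 active means mean inhibition above about 93%, with at least 55% of replicates each passing it, limit read from the data, passing the limit was not always enough; inconclusive means only one of those two conditions holds; inactive means neither condition holds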
T cruzi growth-2 – T. cruzi intracellular proliferation inhibitors, confirmation, cell-based, NIH3T3 host, beta-gal parasite, luminescence, cherry-pick | actives 72% (n = 5,600) | shares compounds with T cruzi growth-1 | AID 651739, 2012 | T. cruzi beta-gal in NIH3T3, GalScreen luminescence, 90 h | inhibition, % at 8.35 µM;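 active means mean replicate inhibition above about 95% and at least 55% of replicates individually reaching it, limit read from the data; inconclusive means only one of the two criteria is met; inactive means neither criterion is met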
T cruzi growth-3 – inhibitors of intracellular T. cruzi replication, confirmation, NIH3T3 host cells, beta-gal parasites, cherry-pick, set 2; shares compounds with T cruzi growth-1; T. cruzi beta-gal in NIH3T3, GalScreen luminescence, 90 h; inhibition, % at 2.09 µM; actives 21% (n = 5,600); AID 651740, 2012;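 active means mean inhibition above about 95%, with at least 55% of replicates also reaching it, limit read from the data; inconclusive means meets just one of the two conditions; inactive means meets neither condition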
NIH3T3 tox – cytotoxicity in mouse NIH/3T3 fibroblasts, confirmation, cytotoxicity control for T. cruzi proliferation inhibitor project, cell-based, cherry-pick, single point. shares compounds with T cruzi growth-1. NIH/3T3 viability, CellTiter-Glo ATP luminescence, 90 h. cytotoxicity (signal decrease), % at 8.35 µM. actives 14% (n = 5,600). AID 651742, 2012;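 active means mean signal decrease across replicates above about 35% based on untreated-well scatter, with enough replicates individually passing, limit read from the data; inconclusive means no rule stated though some were filed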
NIH3T3 tox 2 – NIH/3T3 fibroblast cytotoxicity, confirmation, cytotoxicity control, cell-based, cherry-pick, single point, set 2; inhibition, % at 24.9 µM; AID 651744, 2012; NIH/3T3 viability, CellTiter-Glo ATP luminescence, 90 h; actives 56% (n = 5,600); shares compounds with T cruzi growth-1;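 active means mean loss of cell viability signal at or above a set limit, and enough replicates individually reaching it; inconclusive means meets only the mean limit or only the replicate share; inactive means meets neither condition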
Large screens that a line does not name were inactive (follow-up assays come after a bar, where shown); ! = not confirmed by another sample. Only a selection was taken, and hits are over-represented in it overall.

C[C@H](CO)N1C[C@H](C)[C@H](CN(C)C(=O)Nc2ccc3c(c2)OCO3)Oc2ncc(-c3cc4ccccc4o3)cc2C1=O	none (no result: T cruzi growth-1)
C[C@H](CO)N1C[C@H](C)[C@@H](CN(C)CC2CCOCC2)Oc2ncc(C#CCc3ccccc3)cc2C1=O	none
CCCNC(=O)N(C)C[C@H]1Oc2cc(C#CCN(C)C)ccc2S(=O)(=O)N([C@@H](C)CO)C[C@@H]1C	T cruzi growth-1 inconclusive | T cruzi growth-2 inactive | T cruzi growth-3 inactive | NIH3T3 tox inactive | NIH3T3 tox 2 inactive
C[C@H]1CN([C@@H](C)CO)C(=O)c2cc(NS(=O)(=O)c3ccc(Cl)cc3)ccc2O[C@H]1CN(C)Cc1ccc(C(F)(F)F)cc1	T cruzi growth-1 129 | T cruzi growth-2 109 | T cruzi growth-3 inactive | NIH3T3 tox inactive | NIH3T3 tox 2 103
O=C(C[C@@H]1C[C@H]2c3cc(NS(=O)(=O)c4ccc(F)cc4)ccc3O[C@H]2[C@@H](CO)O1)NCc1ccc(Oc2ccccc2)cc1	T cruzi growth-1 114.5 (no result: C diff HTS) | T cruzi growth-2 inconclusive | T cruzi growth-3 inactive | NIH3T3 tox 36.6 | NIH3T3 tox 2 67.1
C[C@@H]1CN([C@H](C)CO)C(=O)c2cc(NS(=O)(=O)c3ccc(Cl)cc3)ccc2O[C@@H]1CN(C)C	none (no result: T cruzi growth-1)
Cc1ccc(S(=O)(=O)N(C)C[C@@H]2Oc3ncc(C#CCC(C)C)cc3C(=O)N([C@H](C)CO)C[C@H]2C)cc1	T cruzi growth-1 122! | T cruzi growth-2 103 | T cruzi growth-3 inactive | NIH3T3 tox inactive | NIH3T3 tox 2 85
CCCC#Cc1ccc2c(c1)O[C@@H](CN(C)Cc1cncnc1)[C@@H](C)CN([C@@H](C)CO)S2(=O)=O	none
COc1cccc(S(=O)(=O)N2CCCCN3[C@H](CO)[C@H](c4ccc(-c5cncnc5)cc4)[C@@H]3C2)c1	none
C[C@@H]1CCCCO[C@@H](CN(C)S(=O)(=O)c2ccc(Cl)cc2)[C@H](C)CN([C@H](C)CO)C(=O)c2cc(NC(=O)c3ccccc3)ccc2O1	none
C[C@@H]1CN([C@H](C)CO)S(=O)(=O)c2ccc(C#C[C@@H](C)O)cc2O[C@H]1CN(C)Cc1ccncc1	T cruzi growth-1 104.3 | T cruzi growth-2 95.5 | T cruzi growth-3 inactive | NIH3T3 tox inactive | NIH3T3 tox 2 inactive
CN1CCN(C(=O)C[C@H]2CC[C@H]3[C@@H](COC[C@H](O)CN3C(=O)C3CC3)O2)CC1	none
O=S(=O)(c1ccccc1F)N1CC[C@@H]2[C@H](CO)Nc3ccc(-c4ccccc4F)cc3[C@@H]21	none
CCNC(=O)[C@H]1[C@H](CO)[C@H]2Cn3c(ccc(-c4cccc(C(=O)N(C)C)c4)c3=O)[C@@H]1N2	none (no result: T cruzi growth-1)
C[C@@H]1CN([C@@H](C)CO)C(=O)c2cccc(NS(=O)(=O)c3cn(C)cn3)c2O[C@@H]1CN(C)CC1CCCCC1	none
Cc1noc(C)c1S(=O)(=O)Nc1ccc2c(c1)CC(=O)N([C@@H](C)CO)C[C@@H](C)[C@H](CN(C)Cc1ccc(Oc3ccccc3)cc1)O2	T cruzi growth-1 inconclusive | T cruzi growth-2 109 | T cruzi growth-3 inactive | NIH3T3 tox inactive | NIH3T3 tox 2 104
Cc1ccccc1-c1ccc([C@@H]2[C@@H](CO)N3CCCCN(C(=O)Nc4ccc(F)cc4)C[C@H]23)cc1	none
O=C(C[C@@H]1C[C@H]2c3cc(NC(=O)C4CCOCC4)ccc3O[C@H]2[C@H](CO)O1)NCc1ccc(Oc2ccccc2)cc1	T cruzi growth-1 142.0 (no result: C diff HTS) | T cruzi growth-2 inactive | T cruzi growth-3 inactive | NIH3T3 tox inactive | NIH3T3 tox 2 inactive
CCCC#Cc1ccc2c(c1)O[C@H](CN(C)Cc1cccnc1)[C@@H](C)CN([C@H](C)CO)S2(=O)=O	T cruzi growth-1 123 | T cruzi growth-2 106 | T cruzi growth-3 104 | NIH3T3 tox inactive | NIH3T3 tox 2 92
CN1C(=O)c2cc(NC(=O)c3ccc(F)c(F)c3)ccc2OC[C@H]2O[C@@H](CC(=O)N[C@@H]3CCN(Cc4ccccc4)C3)CC[C@H]21	T cruzi growth-1 110 | T cruzi growth-2 116 | T cruzi growth-3 inactive | NIH3T3 tox inactive | NIH3T3 tox 2 27
C[C@H]1CN([C@@H](C)CO)S(=O)(=O)c2ccc(C#CC3CCCC3)cc2O[C@@H]1CN(C)Cc1cccnc1	T cruzi growth-1 97.9 | T cruzi growth-2 100.9 | T cruzi growth-3 110.8 | NIH3T3 tox inactive | NIH3T3 tox 2 105.4
CC(C)C#Cc1ccc2c(c1)O[C@@H](CN(C)C(=O)c1cccc(F)c1)[C@H](C)CN([C@@H](C)CO)S2(=O)=O	T cruzi growth-1 107 | T cruzi growth-2 110 | T cruzi growth-3 inactive | NIH3T3 tox inactive | NIH3T3 tox 2 60
COc1ccc(S(=O)(=O)N2C[C@H](O)COC[C@@H]3O[C@H](CC(=O)NCCCN4CCOCC4)CC[C@H]32)cc1	none (no result: C diff HTS)
O=C(c1cccnc1)N1C[C@@H]2[C@H](c3ccccc31)[C@@H](CO)N2C(=O)C1CC1	none
CC(=O)N(C)C[C@H]1Oc2cc(C#Cc3cccnc3)ccc2S(=O)(=O)N([C@H](C)CO)C[C@@H]1C	none (no result: T cruzi growth-1)
C[C@@H]1CCCCO[C@@H](CN(C)Cc2ccncc2)[C@H](C)CN([C@@H](C)CO)C(=O)c2cc(NC(=O)Nc3cccc4ccccc34)ccc2O1	none
CC(C)NC(=O)N1[C@H](CO)[C@@H](c2ccccc2)[C@H]1CN(C)C(=O)c1cccnc1	none
COc1ccc(S(=O)(=O)N(C)C[C@H]2OCc3cnnn3CCCC(=O)N([C@@H](C)CO)C[C@H]2C)cc1	T cruzi growth-1 inconclusive | T cruzi growth-2 inactive | T cruzi growth-3 inactive | NIH3T3 tox inactive | NIH3T3 tox 2 inactive
C[C@H](CO)N1C[C@H](C)[C@@H](CN(C)S(=O)(=O)c2ccc(Cl)cc2)OCc2cnnn2CCCC1=O	none
CC(C)NC(=O)N1CC(=O)N2[C@H](CO)[C@H](c3ccc(C#CCN(C)C)cc3)[C@@H]2C1	none (no result: T cruzi growth-1)
C[C@@H]1CCCCO[C@@H](CN(C)C(=O)Nc2cccc3ccccc23)[C@@H](C)CN([C@H](C)CO)C(=O)c2cc(NC(=O)Nc3cccc4ccccc34)ccc2O1	none (no result: C diff HTS)
CN1C(=O)c2cc(NC(=O)Nc3ccc(Cl)cc3)ccc2OC[C@@H]2O[C@@H](CC(=O)NCCN3CCCCC3)CC[C@@H]21	none
CCC(=O)N1CC2(C1)[C@H](c1ccc(-c3ccccc3C)cc1)[C@H](CO)N2C(C)=O	none (no result: T cruzi growth-1)
Cc1ccc(-c2ccc3c(c2)O[C@H](CN(C)C(=O)C2CCC2)[C@@H](C)CN([C@@H](C)CO)S3(=O)=O)cc1	none
Cc1noc(C)c1S(=O)(=O)Nc1ccc2c(c1)C(=O)N([C@@H](C)CO)C[C@@H](C)[C@@H](CN(C)Cc1ccc(C(=O)Nc3ccccc3N)cc1)O2	T cruzi growth-1 inconclusive (no result: C diff HTS) | T cruzi growth-2 100.4 | T cruzi growth-3 inactive | NIH3T3 tox inactive | NIH3T3 tox 2 33.0

From PubChem
